PubChem BioAssay
Calls of active or inactive are those of the source.

Experiments:
[1] = molecular target: Albumin (Bos taurus) (UniProt P02769); experiment: compounds binding labelled BSA control protein – biochemical, small-molecule microarray, Alexa647 label, 635/667 nm fluorescence, artefact control for SMM control protein annotation, profiling panel (AID 1118); settings: BSA-A647 binding, fluorescence 635 nm, higher = more signal;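 note: score merges 667 nm emission intensity and signal-to-noise per printed compound spot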
[2] = probe aXIP binding to arrayed compounds – biochemical, NeuroSMM set, 635/667 nm fluorescence, primary screen (AID 1119); settings: small-molecule microarray, higher = more signal, called active from +8 up or from −8 down;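 note: probe is the protein aXip251-270 applied at 1 µg/mL to compound-printed slides; binding of probe to printed compounds measured as 667 nm fluorescence plus signal to noise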
[3] = probe aNOTCH3 binding on compound microarray – biochemical, small-molecule microarray, 635/667 nm fluorescence, primary screen (AID 1120); settings: higher = more signal;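 note: probe is a biotin-tagged antibody raised against NOTCH3 rather than NOTCH3 protein; score merges spot fluorescence near 667 nm with spot signal to noise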
[4] = probe aNOTCH2 binding on compound microarray – biochemical, small-molecule microarray, 635/667 nm fluorescence, primary screen (AID 1121); settings: higher = more signal;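 note: score merges feature fluorescence read at 667 nm with its signal to noise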
[5] = molecular target: Carbonic anhydrase 2 (Homo sapiens) (UniProt P00918); experiment: compounds binding carbonic anhydrase 2 – biochemical, small-molecule microarray, Alexa647-labelled CAII, profiling panel (AID 1122); settings: CAII-A647 binding fluorescence, higher = more signal
[6] = COS7 lysate on small-molecule microarray, probe aHis, 635 nm (AID 1123); settings: COS7 cell lysate, fluorescence, higher = more signal;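 note: z-score combines 667nm fluorescence intensity with signal-to-noise per printed compound spot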
[7] = probe aLAP1 signal on lysate-treated microarray – cell lysate, small-molecule microarray, COS7 lysate, primary screen (AID 1124); settings: probe aLAP1, fluorescence, higher = more signal;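 note: lysate comes from COS7 cells expressing LAP1 and is applied at 0.3 µg/mL; score merges spot fluorescence near 667 nm with signal-to-noise over triplicate slides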
[8] = test system: Sam68 (KHDRBS1); experiment: compounds binding KHDRBS1 protein – biochemical, small-molecule microarray, 635 nm fluorescence, primary screen (AID 1125); settings: higher = more signal;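 note: score merges 667 nm channel intensity with signal to noise over triplicate slides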
[9] = test system: Chordin-like protein 2 (CHRDL2); experiment: compounds binding chordin-like 2 – biochemical, small-molecule microarray, 635 nm fluorescence, primary screen (AID 1126); settings: fluorescence 635 nm, higher = more signal;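 note: printed compound slides probed with Chrdl2 protein at 4 µg/mL for 1 h at 4 C; score merges 667 nm emission intensity with signal to noise over three replicate slides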
[10] = molecular target: Concanavalin-A (Canavalia ensiformis) (UniProt P02866); experiment: compounds binding concanavalin A lectin – biochemical, small-molecule microarray, Alexa647 label, 635 nm, artefact control for SMM control protein annotation, primary screen (AID 1127); settings: ConA-A647 binding fluorescence, higher = more signal;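 note: z combines 667 nm emission intensity with signal-to-noise across three replicate slides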
[11] = compounds binding Alexa647 anti-His antibody – biochemical, small-molecule microarray, 635 nm fluorescence, artefact control for SMM control protein annotation, primary screen (AID 1128); settings: higher = more signal;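 note: score merges feature fluorescence with signal-to-noise for each printed compound spot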
[12] = test system: Human papillomavirus type 1a E7 protein (residues 1-88); experiment: HPV1a E7 small-molecule binders, primary screen, biochemical, small-molecule microarray, residues 1-88, 635 nm (AID 1129); settings: small-molecule microarray binding, fluorescence 635 nm; higher = more signal
[13] = molecular target: Focal adhesion kinase 1 (Homo sapiens) (UniProt Q05397); experiment: PTK2 protein binding on printed compound slides – biochemical, small-molecule microarray, 635/667 nm fluorescence, BSA, DTT, primary screen (AID 1130); settings: 635 nm fluorescence, higher = more signal;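 note: composite of spot emission at 667 nm and signal to noise over triplicate slides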
[14] = test system: Fibrinogen (Alexa647-labelled); experiment: Alexa647-fibrinogen binding to printed small molecules – biochemical, small-molecule microarray, 635/667 nm fluorescence, artefact control for SMM control-protein annotation, profiling panel (AID 1131); settings: fibrinogen-A647 binding fluorescence, higher = more signal;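 note: z-score merges 667 nm fluorescence with per-spot signal-to-noise over triplicate slides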
[15] = molecular target: Follistatin (Homo sapiens) (UniProt P19883); experiment: FST protein binding to printed compounds – biochemical, small-molecule microarray, 635/667 nm fluorescence, primary screen (AID 1132); settings: 635 nm fluorescence, higher = more signal
[16] = molecular target: Fibroblast growth factor 2 (Homo sapiens) (UniProt P09038); experiment: basic fibroblast growth factor binding to printed compounds – biochemical, small-molecule microarray, 635/667 nm fluorescence, primary screen (AID 1133); settings: FGF2, fluorescence 635/667, higher = more signal
[17] = JC-1 mitochondrial potential readout, lung cancer cells – cell-based, A549, JC-1 fluorescence, basal, 24 h, 100 nL, profiling panel (AID 1138); settings: higher = more signal;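 note: A549 lung adenocarcinoma cells under basal conditions with no added stimulus; test concentration not given here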
[18] = test system: Lefty1; experiment: Lefty1 protein binding to printed compounds – biochemical, small-molecule microarray, 635/667 nm fluorescence, primary screen (AID 1139); settings: fluorescence 635/667, higher = more signal
[19] = test system: wheat germ agglutinin (Triticum aestivum), Alexa647-labelled; experiment: Alexa647-WGA lectin binding to printed small molecules – biochemical, small-molecule microarray, 635/667 nm fluorescence, artefact control for SMM control-protein annotation, profiling panel (AID 1140); settings: WGA-A647 binding, 635 nm fluorescence, higher = more signal;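 note: score merges 667 nm feature emission with signal to noise over triplicate slides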
[20] = molecular target: Luciferin 4-monooxygenase (Photinus pyralis) (UniProt P08659); experiment: inhibition of purified Photinus pyralis luciferase – biochemical, luminescence, purified enzyme, 2006 set, primary screen (AID 1141); settings: purified firefly luciferase, SteadyGlo luminescence, 30 min; higher = more signal, called active from +8 up or from −8 down;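 note: cell-free assay with purified firefly luciferase at 100 ng per well in PBS; test concentration not given here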
Sequence of Luciferin 4-monooxygenase (Photinus pyralis) (P08659 whole entry, looked up): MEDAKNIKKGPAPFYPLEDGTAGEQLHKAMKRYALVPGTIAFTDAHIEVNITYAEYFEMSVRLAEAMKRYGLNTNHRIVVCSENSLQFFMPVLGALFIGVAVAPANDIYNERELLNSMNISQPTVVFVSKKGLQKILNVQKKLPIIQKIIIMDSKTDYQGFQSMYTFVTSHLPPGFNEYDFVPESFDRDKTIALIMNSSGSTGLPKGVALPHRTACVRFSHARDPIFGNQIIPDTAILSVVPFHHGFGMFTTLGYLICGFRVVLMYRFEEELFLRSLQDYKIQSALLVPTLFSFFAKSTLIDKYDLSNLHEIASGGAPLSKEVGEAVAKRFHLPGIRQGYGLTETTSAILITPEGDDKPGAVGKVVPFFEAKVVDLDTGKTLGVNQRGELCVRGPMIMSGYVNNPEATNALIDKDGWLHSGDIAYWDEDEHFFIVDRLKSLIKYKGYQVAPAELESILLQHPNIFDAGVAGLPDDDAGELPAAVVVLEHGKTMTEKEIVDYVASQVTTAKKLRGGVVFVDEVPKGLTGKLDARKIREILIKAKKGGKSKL

Sequence of Follistatin (Homo sapiens) (P19883 whole entry, looked up): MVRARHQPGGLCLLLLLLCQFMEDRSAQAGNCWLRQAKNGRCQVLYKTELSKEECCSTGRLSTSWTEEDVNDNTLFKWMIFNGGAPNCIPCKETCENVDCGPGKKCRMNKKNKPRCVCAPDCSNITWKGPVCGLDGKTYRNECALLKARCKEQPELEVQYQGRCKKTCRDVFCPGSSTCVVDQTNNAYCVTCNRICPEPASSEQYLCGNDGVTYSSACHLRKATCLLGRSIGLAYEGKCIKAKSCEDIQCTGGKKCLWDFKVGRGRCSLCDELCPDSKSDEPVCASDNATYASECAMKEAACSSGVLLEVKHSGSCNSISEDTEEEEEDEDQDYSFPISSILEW
Sequence of Concanavalin-A (Canavalia ensiformis) (P02866 whole entry, looked up): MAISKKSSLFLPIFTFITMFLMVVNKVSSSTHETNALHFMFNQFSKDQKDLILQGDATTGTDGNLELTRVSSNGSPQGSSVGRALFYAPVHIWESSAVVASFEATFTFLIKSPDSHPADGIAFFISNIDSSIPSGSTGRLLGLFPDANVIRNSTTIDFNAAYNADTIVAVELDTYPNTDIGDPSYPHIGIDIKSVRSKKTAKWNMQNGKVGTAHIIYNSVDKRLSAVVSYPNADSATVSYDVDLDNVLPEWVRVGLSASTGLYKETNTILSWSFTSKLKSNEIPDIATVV
Sequence of Albumin (Bos taurus) (P02769 whole entry, looked up): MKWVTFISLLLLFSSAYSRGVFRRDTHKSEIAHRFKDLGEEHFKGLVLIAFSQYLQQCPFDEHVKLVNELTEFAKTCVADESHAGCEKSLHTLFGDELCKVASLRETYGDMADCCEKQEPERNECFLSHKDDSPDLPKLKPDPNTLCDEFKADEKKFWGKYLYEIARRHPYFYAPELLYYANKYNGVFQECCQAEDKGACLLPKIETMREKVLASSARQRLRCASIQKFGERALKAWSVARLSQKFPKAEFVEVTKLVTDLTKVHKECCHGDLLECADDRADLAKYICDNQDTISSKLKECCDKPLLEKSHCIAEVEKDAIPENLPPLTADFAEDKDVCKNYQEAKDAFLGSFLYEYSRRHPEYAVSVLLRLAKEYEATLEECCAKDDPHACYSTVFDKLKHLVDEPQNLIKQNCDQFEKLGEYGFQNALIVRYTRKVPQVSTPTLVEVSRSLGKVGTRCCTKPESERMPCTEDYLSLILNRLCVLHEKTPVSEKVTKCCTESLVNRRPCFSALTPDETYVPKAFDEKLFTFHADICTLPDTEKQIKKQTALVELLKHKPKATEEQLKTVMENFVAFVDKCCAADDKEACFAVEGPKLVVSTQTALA
Sequence of Fibroblast growth factor 2 (Homo sapiens) (P09038 whole entry, looked up): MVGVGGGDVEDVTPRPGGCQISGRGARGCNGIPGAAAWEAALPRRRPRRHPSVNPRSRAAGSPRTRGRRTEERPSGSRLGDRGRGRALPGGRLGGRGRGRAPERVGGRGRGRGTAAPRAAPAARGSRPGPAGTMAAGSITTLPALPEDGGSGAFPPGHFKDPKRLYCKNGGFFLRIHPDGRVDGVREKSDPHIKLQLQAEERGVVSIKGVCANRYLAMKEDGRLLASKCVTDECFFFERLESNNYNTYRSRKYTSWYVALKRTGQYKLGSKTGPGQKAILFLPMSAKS
Sequence of Focal adhesion kinase 1 (Homo sapiens) (Q05397 whole entry, looked up): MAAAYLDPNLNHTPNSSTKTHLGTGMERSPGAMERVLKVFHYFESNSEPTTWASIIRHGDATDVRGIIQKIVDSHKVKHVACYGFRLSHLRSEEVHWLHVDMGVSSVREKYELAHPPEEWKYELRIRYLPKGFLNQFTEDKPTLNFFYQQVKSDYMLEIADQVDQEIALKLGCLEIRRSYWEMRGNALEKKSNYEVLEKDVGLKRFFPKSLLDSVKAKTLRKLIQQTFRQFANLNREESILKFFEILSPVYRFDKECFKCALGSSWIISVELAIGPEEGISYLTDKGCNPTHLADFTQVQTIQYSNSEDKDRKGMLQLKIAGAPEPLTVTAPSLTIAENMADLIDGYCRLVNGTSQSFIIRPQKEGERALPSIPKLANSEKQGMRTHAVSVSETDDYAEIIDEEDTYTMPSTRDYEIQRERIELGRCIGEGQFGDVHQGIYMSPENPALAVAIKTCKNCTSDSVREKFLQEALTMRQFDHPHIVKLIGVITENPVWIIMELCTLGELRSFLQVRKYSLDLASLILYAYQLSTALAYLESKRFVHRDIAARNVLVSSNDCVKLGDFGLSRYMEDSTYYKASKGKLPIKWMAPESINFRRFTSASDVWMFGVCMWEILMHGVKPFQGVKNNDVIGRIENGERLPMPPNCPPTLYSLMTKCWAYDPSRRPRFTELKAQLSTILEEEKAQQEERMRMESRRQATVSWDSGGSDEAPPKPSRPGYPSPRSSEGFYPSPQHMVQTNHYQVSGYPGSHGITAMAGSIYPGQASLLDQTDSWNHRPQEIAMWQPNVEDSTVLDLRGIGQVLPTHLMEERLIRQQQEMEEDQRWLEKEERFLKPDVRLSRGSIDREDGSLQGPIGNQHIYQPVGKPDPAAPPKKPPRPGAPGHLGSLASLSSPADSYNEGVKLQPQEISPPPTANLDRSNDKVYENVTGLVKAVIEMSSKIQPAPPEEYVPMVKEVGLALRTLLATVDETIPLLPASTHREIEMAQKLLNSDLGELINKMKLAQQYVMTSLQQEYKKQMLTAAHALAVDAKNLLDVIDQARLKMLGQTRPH

| Compound | composite z-score [1] | composite Z-score [2] | composite z-score [3] | composite z-score [4] | composite z-score [5] | composite z-score [6] | composite z-score [7] | composite z-score [8] | composite z-score [9] | composite z-score [10] | composite z-score [11] | composite z-score [12] | composite z-score [13] | composite z-score [14] | composite z-score [15] | composite z-score [16] | z-score [17] | composite z-score [18] | composite z-score [19] | z-score [20] |
| --- | --- | --- | --- | --- | --- | --- | --- | --- | --- | --- | --- | --- | --- | --- | --- | --- | --- | --- | --- | --- |
| O=C(CS)NCCCCCCNC(=O)[C@H]1C[C@H]2C(=O)N3CCC[C@H]3C(=O)N2[C@H]1c1ccc(O)cc1 | 0.11 | 0.131 (inactive) | 0.298 | -0.147 | 0.389 | -0.125 | -0.0269 | 0.557 | 0.257 | 0.853 | 1.81 | 0.828 | 0.163 | 0.702 | 1.37 | 1.34 | -0.708 | 1.16 | 0.681 | 0.102 (inactive) |
| O=C1OCC=C[C@H]2OC34C=CCN(Cc5ccccc5)C(=O)[C@H]3N(CCCO)C(=O)[C@@H]4[C@@H]12 (stereo not given in full) | 0.792 | 2.97 (inactive) | 0.577 | 0.0753 | 0.786 | 3.07 | 1.08 | 0.89 | -0.888 | 0.226 | 2.26 | 0.374 | 1.14 | -0.827 | 0.397 | -0.56 | -0.63 | 1.12 | -0.0711 | -0.241 (inactive) |
| COc1ccc([Si](C)(C)[C@@H]2[C@@H](CCn3cc([C@H](O)c4ccccc4)nn3)O[C@]3(C(=O)N(C)c4ccccc43)[C@H]2C)cc1 | 0.718 | 0.19 (inactive) | -0.175 | -0.19 | 0.494 | 0.613 | 0.0014 | 0.302 | -0.13 | 0.44 | 0.214 | 0.991 | 0.227 | -0.892 | 0.0274 | 0.283 | -0.0374 | 0.57 | 0.0783 | 0.431 (inactive) |
| CN(C)CCCC[C@@H]1NC(=O)[C@@H]2C[C@H](C(=O)NCCCCCCN)[C@H](c3ccc(O)cc3)N2C1=O | -0.254 | 0.142 (inactive) | 0.575 | 0.271 | 0.674 | 1.81 | 0.821 | 1.31 | 0.808 | 0.616 | 0.297 | 1.19 | 1.55 | 0.763 | 1.35 | 0.787 | -0.729 | 0.829 | 0.998 | 0.37 (inactive) |
| CC1CC/C=C\[C@H]2OC34C=CCN(Cn5nnc6ccccc65)C(=O)[C@H]3N(CCCO)C(=O)[C@@H]4C2C(=O)O1 (stereo not given in full) | 0.757 | 0.372 (inactive) | -0.272 | -0.115 | 0.926 | 0.016 | 1.2 | -0.119 | -1.33 | -0.668 | 0.239 | -0.326 | -0.47 | -1.15 | -0.693 | -1.03 | -0.198 | -0.146 | -1.09 | 0.885 (inactive) |
